24 compounds from PubChem BioAssay (Tox21) can be followed below.

Assay [1] can be described thus: qHTS assay to identify small molecule antagonists of the estrogen receptor alpha (ER-alpha) signaling pathway using the BG1 cell line in the presence of 0.1 nM 17-beta-estradiol - cell viability counter screen (AID 1259241). Further: nearly all actives have a fitted effect of over 40% in size. Put shortly: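 Live-cell protease activity (CellTiter-Fluor fluorescence, 30 min) was read in the same wells after VM7Luc4E2 cells had been exposed to compounds with 0.1 nM 17beta-estradiol for 22 hr at 37C.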
Background: In qHTS, concentration-response curves come from the screen itself.

Assay [2] can be described thus: qHTS assay to identify small molecule antagonists of the androgen receptor (AR) signaling pathway using the MDA cell line in the presence of 0.5 nM R1881 - cell viability counter screen (AID 1259242). Further: nearly all actives have a fitted effect of over 45% in size. Put shortly:
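Fluorescence from CellTiter-Fluor, which reports protease activity of live cells, was read 30 min after reagent addition to MDA-kb2 cells that had been incubated 16 hr with compound and 0.5 nM R1881.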

Assay [3] has as its target Androgen receptor (Homo sapiens) (UniProt P10275). Briefly: qHTS assay to identify small molecule antagonists of the androgen receptor (AR) signaling pathway using the MDA cell line in the presence of 0.5 nM R1881 (AID 1259243). Further: nearly all actives have a fitted effect of over 50% in size. Further: potency means the concentration at half of the fitted maximal effect. Put shortly:
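Inhibition of R1881 (0.5 nM final) induced reporter signal was measured in human MDA-kb2 cells; note the MMTV promoter also responds to GR. Exposure lasted 16 hr at 37C.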

The target of assay [4] is Estrogen receptor (Homo sapiens) (UniProt P03372). Briefly: qHTS assay to identify small molecule antagonists of the estrogen receptor alpha (ER-alpha) signaling pathway using the BG1 cell line in the presence of 0.1 nM 17-beta-estradiol (AID 1259244). Further: nearly all actives have a fitted effect of over 50% in size. Further: potency means the concentration at half of the fitted maximal effect. Put shortly: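 Quantitative high-throughput screen in VM7Luc4E2 cells: compound plus 0.1 nM E2 (final), 22 h, 37C, 5% CO2; ONE-Glo added, 30 min room temperature, luminescence measured.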
Chain of Estrogen receptor (Homo sapiens) (P03372 whole entry, looked up): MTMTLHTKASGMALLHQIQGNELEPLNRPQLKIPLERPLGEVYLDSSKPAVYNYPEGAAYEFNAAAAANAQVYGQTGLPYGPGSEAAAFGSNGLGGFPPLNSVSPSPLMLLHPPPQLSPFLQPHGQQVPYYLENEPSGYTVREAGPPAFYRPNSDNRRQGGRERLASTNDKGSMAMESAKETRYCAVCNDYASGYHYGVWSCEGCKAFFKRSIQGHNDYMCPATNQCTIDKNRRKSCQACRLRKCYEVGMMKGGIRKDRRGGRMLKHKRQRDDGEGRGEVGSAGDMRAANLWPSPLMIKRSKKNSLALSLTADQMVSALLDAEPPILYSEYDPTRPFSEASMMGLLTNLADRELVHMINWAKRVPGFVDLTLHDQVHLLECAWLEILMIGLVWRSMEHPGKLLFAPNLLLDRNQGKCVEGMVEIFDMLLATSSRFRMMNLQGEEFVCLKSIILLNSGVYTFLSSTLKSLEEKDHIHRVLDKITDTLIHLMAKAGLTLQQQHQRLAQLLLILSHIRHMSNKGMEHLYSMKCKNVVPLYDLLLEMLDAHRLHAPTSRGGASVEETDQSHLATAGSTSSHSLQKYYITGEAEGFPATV

Assay [5] can be described thus: qHTS assay to identify small molecule HDAC inhibitors (AID 1259364). Further: top concentration of the series differs between compounds; nearly all actives have a fitted effect of over 45% in size. In a few lines:
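Endogenous HDAC class I/II activity was measured in wild-type HCT-116 cells by HDAC-Glo luminescence after 2 h compound treatment.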

A short description of assay [6]: qHTS assay to identify small molecule HDAC inhibitors - cell viability counter screen (AID 1259365). Further: series mostly up to about 92 µM; nearly all actives have a fitted effect of over 50% in size. Put shortly:
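HCT-116 (wild type), 1,500 cells/well, overnight 37C/5% CO2; compound in DMSO 2hr; CellTiter-Glo 30min RT; luminescence read.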

The nature of assay [7]: qHTS assay to identify small molecule agonists of the sonic hedgehog signaling (Shh) pathway - cell viability counter screen (AID 1259366). Further: nearly all actives have a fitted effect of over 50% in size. Put shortly:
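CellTiter-Fluor fluorescence read-out, 1 hr at 37C, added after 23hr compound exposure. Cells: 3T3 Gli1-Luc, an NIH/3T3 clone with stably integrated Gli1-Luc reporter, plated 4hr before compound.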

Assay [8] in a line: qHTS assay to identify small molecule antagonists of the sonic hedgehog signaling (Shh) pathway - cell viability counter screen (AID 1259367). Further: nearly all actives have a fitted effect of over 55% in size. Put shortly: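 Cells: 3T3 Gli1-Luc, 2,000/well, 4 hr pre-incubation. Compounds in DMSO, then conditioned medium. Incubation 24 hr, 37C, 5% CO2. CellTiter-Fluor at 23 hr, 1 hr, fluorescence.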
Assay [9] can be described thus: qHTS assay to identify small molecule agonists of the sonic hedgehog signaling (Shh) pathway (AID 1259368; calls by dose curve;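 further: NIH/3T3-derived 3T3Gli1-Luc cells carrying a stable Gli1-driven firefly luciferase reporter; series mostly up to about 92 µM; nearly all actives have a fitted effect of over 15% in size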). Put shortly: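 Luminescent signal was taken as a measure of Gli1-controlled luciferase expression in stably transfected NIH/3T3-derived cells that had been treated for 24 hr with compounds delivered in DMSO.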
A short description of assay [10]: qHTS assay to identify small molecule phospholipidosis (PLD) inducers (AID 1259344; active means well fitted curve in the direction sought with a large enough effect; an effect the other way counts as inactive or inconclusive). Put shortly: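 Phospholipidosis is scored by imaging LipidTOX-stained pits in HepG2 cells exposed to compound for 24 h at 37 C; pit counts and integrated intensities per well and per cell serve as outputs.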

Unmarked numbers belong to inactive results. Results filed as inconclusive are left out. Active and inactive are the calls of the source. Unless noted, the call rests on the fitted dose curve; in most records, active means well fitted curve in the direction sought with a large enough effect in the repeat runs; inconclusive means weak or mixed curves; inactive means no such curve, though single readings can be large; an effect the other way counts as inactive or inconclusive.
On the % scale 0 is the no-effect control and ±100 the full control effect.

Chain of Androgen receptor (Homo sapiens) (P10275 whole entry, looked up): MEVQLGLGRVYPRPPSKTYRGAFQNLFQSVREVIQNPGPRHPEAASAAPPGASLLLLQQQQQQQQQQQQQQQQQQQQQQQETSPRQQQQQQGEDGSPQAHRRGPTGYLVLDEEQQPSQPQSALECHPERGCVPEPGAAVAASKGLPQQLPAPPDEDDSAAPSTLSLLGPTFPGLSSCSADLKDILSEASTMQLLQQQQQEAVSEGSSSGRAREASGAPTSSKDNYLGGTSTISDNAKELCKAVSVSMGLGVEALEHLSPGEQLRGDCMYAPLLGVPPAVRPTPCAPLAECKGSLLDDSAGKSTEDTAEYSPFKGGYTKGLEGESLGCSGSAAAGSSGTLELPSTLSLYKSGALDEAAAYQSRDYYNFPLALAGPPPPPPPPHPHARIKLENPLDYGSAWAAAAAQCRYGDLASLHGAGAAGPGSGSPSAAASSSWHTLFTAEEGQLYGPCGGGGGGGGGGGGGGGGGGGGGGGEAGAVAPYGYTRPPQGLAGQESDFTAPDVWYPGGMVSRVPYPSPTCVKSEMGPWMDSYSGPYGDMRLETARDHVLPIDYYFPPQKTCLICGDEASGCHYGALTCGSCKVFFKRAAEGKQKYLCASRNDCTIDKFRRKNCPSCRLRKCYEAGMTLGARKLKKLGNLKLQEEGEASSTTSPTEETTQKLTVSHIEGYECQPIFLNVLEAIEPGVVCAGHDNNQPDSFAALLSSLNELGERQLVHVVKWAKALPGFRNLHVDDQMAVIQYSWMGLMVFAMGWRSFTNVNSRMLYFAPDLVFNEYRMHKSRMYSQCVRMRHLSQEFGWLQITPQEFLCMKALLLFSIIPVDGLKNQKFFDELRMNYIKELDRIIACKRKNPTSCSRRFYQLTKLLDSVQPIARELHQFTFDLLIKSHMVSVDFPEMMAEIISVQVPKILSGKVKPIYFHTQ

With `Oc1ccc(Nc2ccccc2)cc1`, the Potency result in assay [1], in assay [2], in assay [4], in [5], in [6] and in assay [7] was “inactive” each time. The Potency entry in assay [8] was “inactive”. Besides, in [3], the Potency is 30.6 µM (active).

As for `Nc1ccc(Cl)cc1[N+](=O)[O-]`, the Potency result in assay [1], in assay [2], in assay [4], in [5], in assay [6] and in assay [7] was “inactive” each time. Moreover, the Potency entry in assay [8] and in assay [9] was “inactive” throughout. In addition, in assay [3], the Potency is 27 µM (active).

In the case of `CCOC(=O)/C=C/C(=O)O`, the Potency result in assay [1], in assay [2], in [3], in assay [4], in assay [5] and in assay [6] was “inactive” in each case. The Potency result in assay [8] and in assay [9] was “inactive” in each case.

With `CCCC(=O)O[C@]1(C(=O)COC(=O)CC)CC[C@H]2[C@@H]3CCC4=CC(=O)CC[C@]4(C)[C@H]3[C@@H](O)C[C@@]21C`, the activity change, negative = cytotoxicity was 7.4% [at 19 µM] in assay [1] and -1.94% [at 19 µM] in [6]. Moreover, the results for the viability change, negative = cytotoxic in assay [2] and in assay [8] were 0.0902% [at 19 µM] and -1.17% [at 19 µM], respectively. Moreover, in assay [3], the Potency entry was “inactive”. Also, the activity change, negative = inhibition was 31.4% [at 19 µM] in assay [4] and -0.144% [at 19 µM] in [5]. Also, the PLD induction in [10] was -3.36% [at 7.66 µM]. In addition, the activity change in [9] is -1.53% [at 18.9 µM, stronger effect = higher value].

Turning to `O=C(CCCCCCCCC#CI)Oc1ccccc1`, the Potency result in assay [1], in assay [2], in [3], in assay [5], in assay [6] and in assay [7] was “inactive” in each case. The Potency entry in assay [8] and in [9] was “inactive” in each case. For the same compound, the PLD induction in assay [10] is 8.17% [at 7.66 µM].

In the case of `COc1cc2c(cc1OC)-c1cc(=Nc3c(C)cc(C)cc3C)n(C)c(=O)n1CC2`, the Potency result in assay [1], in assay [2], in [3], in [4], in assay [5] and in [6] was “inactive” throughout. Besides, the Potency entry in [7] and in [9] was “inactive” in each case. Moreover, in assay [10], the compound was classed as inactive.

Consider `CCN(CC)CCNC(=O)c1ccc(NC(C)=O)cc1`, for which the Potency entry in assay [1], in assay [2], in assay [3], in [4], in [5] and in [6] was “inactive” each time. Moreover, the Potency entry in [7], in assay [8] and in assay [9] was “inactive” throughout. In assay [10], the result was inactive.

As for `CC(C)=CC=O`, the Potency entry in assay [1], in assay [2], in [3], in assay [4], in assay [5] and in [6] was “inactive” each time. For the same compound, the Potency result in assay [7], in assay [8] and in [9] was “inactive” each time.

Consider `CCCOC(=O)c1ccc(C(=O)OCCC)nc1`, for which the Potency result in [1], in assay [2], in [3], in assay [4], in assay [6] and in assay [7] was “inactive” each time. For the same compound, the Potency result in [8] and in assay [9] was “inactive” each time.

Turning to `O=C(O)c1ccccc1NCCc1ccccc1`, the Potency entry in assay [1], in assay [2], in assay [3], in [4], in assay [6] and in assay [7] was “inactive” throughout. The Potency entry in [8] and in assay [9] was “inactive” in each case.

Consider `CCC(C(=O)OCCN(CC)CC)c1ccccc1` (stereo not given), for which the Potency entry in [1], in assay [2], in assay [3], in assay [4], in assay [5] and in [6] was “inactive” each time. Moreover, the Potency result in [7], in assay [8] and in [9] was “inactive” in each case. Moreover, the outcome in [10] was inactive.

In the case of `CC(C)(O)c1ccccc1CC[C@@H](SCC1(CC(=O)O)CC1)c1cccc(/C=C/c2ccc3ccc(Cl)cc3n2)c1`, the Potency result in [1], in assay [2], in assay [3], in assay [4], in assay [5] and in [6] was “inactive” in each case. Moreover, the Potency result in [7], in assay [8] and in assay [9] was “inactive” each time. In assay [10], the call was inactive.

On to `CNC(=O)N(c1ccccc1)c1ccccc1`, for which the Potency entry in [1], in assay [2], in assay [3], in [4], in assay [5] and in [6] was “inactive” in each case. Besides, the Potency entry in assay [7] and in assay [8] was “inactive” each time.

As for `C/C(=N/NC(=O)c1ccncc1)C(=O)O`, the Potency entry in assay [1], in assay [2], in assay [3], in assay [4], in assay [5] and in assay [6] was “inactive” each time. For the same compound, the Potency entry in [7], in assay [8] and in assay [9] was “inactive” in each case.

In the case of `OCC1CC=CCC1` (stereo not given), the Potency entry in assay [1], in assay [2], in assay [3], in assay [4], in assay [5] and in [6] was “inactive” in each case. Moreover, the Potency result in [7], in assay [8] and in assay [9] was “inactive” each time.

With `CC(=O)Nc1ccc(N)cc1`, the Potency result in assay [1], in assay [2], in assay [3], in assay [4], in assay [5] and in [6] was “inactive” in each case. Besides, the Potency entry in assay [7] and in assay [8] was “inactive” throughout.

Consider `Cc1cc(O)c(C(C)C)cc1Cl`, for which the Potency result in [1], in assay [2], in [4], in assay [5], in assay [6] and in assay [7] was “inactive” in each case. In addition, the Potency result in assay [8] and in [9] was “inactive” throughout. In [10], the compound was classed as inactive.

With `O=C(CCCCCCC(=O)Nc1ccccc1)NO`, the Potency entry in assay [1], in [2] and in [9] was “inactive” throughout. Besides, the Potency in [4] was 3.35 µM (active). Moreover, the compound was called inactive in assay [10].

On to `CCCCC(=O)O[C@]1(C(=O)CO)CC[C@H]2[C@@H]3CCC4=CC(=O)CC[C@]4(C)[C@H]3[C@@H](O)C[C@@]21C`, for which the Potency result in [1], in assay [2], in assay [4], in [5], in [6] and in assay [7] was “inactive” throughout. The Potency result in assay [8] is “inactive”. The result in assay [10] was inactive.

Consider `CCC(C(=O)OCCOCCN(CC)CC)c1ccccc1` (stereo not given), for which the Potency result in assay [1], in [2], in assay [4], in assay [5], in assay [6] and in [7] was “inactive” throughout. In assay [8], the Potency entry was “inactive”. Also, in assay [10], the call was inactive.

Turning to `CCOC(=O)C(C)Oc1ccc(Oc2nc3ccc(Cl)cc3o2)cc1` (stereo not given), the Potency entry in assay [1], in assay [2], in assay [3], in [5], in [6] and in assay [8] was “inactive” throughout.

Consider `CC(Cl)C(Cl)Cl` (stereo not given), for which the Potency result in [1], in assay [2], in assay [4], in [5], in assay [6] and in [7] was “inactive” each time. Moreover, in [8], the Potency entry was “inactive”.

For the compound `Nc1c(I)cc(I)c(C(=O)N(CCC(=O)O)c2ccccc2)c1I`, the Potency result in [1], in assay [2], in assay [3], in [5], in [6] and in assay [7] was “inactive” throughout. Also, the Potency result in [8] and in assay [9] was “inactive” throughout.

For `COC(=O)c1cc(Cl)ccc1NS(=O)(=O)C(F)(F)F`, the Potency entry in assay [1], in [2], in [3], in assay [5], in assay [6] and in [7] was “inactive” each time. The Potency entry in assay [8] and in assay [9] was “inactive” throughout.
